# Experimental data as given in PubChem BioAssay (Tox21).
# Values without a mark were called inactive. Results filed as inconclusive are left out. Entries that show only a call come without a potency. The source made the active and inactive calls. Unless noted, calls come from the whole dose curve.
# Tests used:
# [1] = Nuclear factor erythroid 2-related factor 2/antioxidant responsive element (Nrf2/ARE) small molecule agonists: qHTS cell viability counter screen in human keratinocytes (AID 1919968; active = well fitted curve in the direction sought with a large enough effect in the repeat runs; an effect the other way counts as inactive or inconclusive; note: nearly all actives have a fitted effect of over 55% in size)
# Method in brief: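 Measured as CellTiter-Fluor fluorescence, this readout tracks cytotoxicity in the same wells as the ARE-luciferase screen. HaCaT reporter cells (1,500/well) received compounds after a 5 h pre-incubation and were exposed for 23 h.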
# [2] = Nuclear factor erythroid 2-related factor 2/antioxidant responsive element (Nrf2/ARE) small molecule agonists: luciferase reporter gene qHTS assay in human keratinocytes (AID 1919969); note: nearly all actives have a fitted effect of over 35% in size; note: potency is the fitted concentration of half-maximal effect
# [3] = target: Gonadotropin-releasing hormone receptor (Homo sapiens) (UniProt P30968); assay: Human gonadotropin-releasing hormone receptor (GnRHR) small molecule agonists, calcium flux assay in GnRHR-HEK293 cells (AID 1920063); note: nearly all actives have a fitted effect of over 35% in size; note: potency is the fitted concentration of half-maximal effect
# Method in brief: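 Fluorescence kinetics (480 nm excitation, 540 nm emission; 3 min, 1 s steps) report calcium mobilisation in human GnRHR-HEK293 cells in agonist mode. Dye incubation: 1 h, 37 C.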
# [4] = target: KiSS-1 receptor (Homo sapiens) (UniProt Q969F8); assay: Human kisspeptin (KISS1R) small molecule agonists, calcium flux assay in KISS1R-HEK293 cells (AID 1920064; active = well fitted curve in the direction sought with a large enough effect in the repeat runs; an effect the other way counts as inactive or inconclusive)
# Method in brief: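 Measures KISS1R agonism through calcium-sensitive dye fluorescence in stably transfected HEK293 cells, read for 3 min after pin-tool compound delivery; 15-point titrations in triplicate.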
# [5] = G protein-coupled receptor (GPCR) small molecule agonists, calcium flux assay: HEK293 wild type cell line counter screen (AID 1920065)
# Method in brief: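 Readout: fluorescence at 480 nm excitation/540 nm emission, sampled at 1 s intervals for 3 min. Cells had been cultured 18 h, then dye-loaded 1 h at 37 C before compound or ATP addition.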
# [6] = p53 small molecule agonists, cell-based qHTS assay with rat liver microsomes (AID 1963578)
# Method in brief: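 Agonist mode in p53RE-bla reporter cells, with compounds co-incubated 16 h at 37 C alongside 0.5 mg/mL rat liver microsomes and 0.5 mg/mL NADPH (final), followed by a 2 h LiveBLAzer detection step.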
# [7] = p53 small molecule agonists, cell-based qHTS assay with human liver microsomes: qHTS cell viability counter screen (AID 1963579); note: nearly all actives have a fitted effect of over 45% in size
# Method in brief: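 Metabolically activated exposure: compounds, human liver microsomes and NADPH (0.5 mg/mL final apiece) were added to p53RE-bla cells seeded 5 h earlier, left 16 h at 37 C, and then assessed for viability by CellTiter-Glo luminescence.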
# [8] = p53 small molecule agonists, cell-based qHTS assay with rat liver microsomes: qHTS cell viability counter screen (AID 1963580); note: nearly all actives have a fitted effect of over 45% in size
# Method in brief: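 HCT-116 p53RE-bla, 4,000 cells/well, 5 h pre-incubation; cpd + rat liver microsomes 0.5 mg/mL + NADPH 0.5 mg/mL (final); 16 h, 37 C; CellTiter-Glo, 30 min RT; luminescence.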
# [9] = p53 small molecule agonists, cell-based qHTS assay: qHTS cell viability counter screen (AID 1963581); note: nearly all actives have a fitted effect of over 45% in size
# Method in brief: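 In the same plates used for the p53 bla reporter, HCT-116 cells given compounds for 16 h at 37 C received CellTiter-Glo; luminescence was recorded 30 min later at room temperature.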
# [10] = target: 5-hydroxytryptamine receptor 2A (Homo sapiens) (UniProt P28223); assay: 5-hydroxytryptamine receptor 2A (HTR2A) small molecule antagonists, cell-based qHTS assay (AID 1963586); note: nearly all actives have a fitted effect of over 45% in size
# Method in brief: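 Antagonist-mode intracellular calcium assay: DOI (4 nM) added after 5 min compound pre-incubation at room temperature to dye-loaded HTR2A-CHO cells. Fluorescence followed for 3 min, sampled every second.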
# [11] = target: 5-hydroxytryptamine receptor 2A (Homo sapiens) (UniProt P28223); assay: 5-hydroxytryptamine receptor 2A (HTR2A) small molecule agonists, cell-based qHTS assay (AID 1963587); note: nearly all actives have a fitted effect of over 30% in size
# Method in brief: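 Kinetic calcium-flux fluorescence (2 min, 1 sec intervals) after compound addition in agonist mode. HTR2A-CHO cells were cultured 18 h, then dye-loaded 1 h at 37 C.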
# [12] = target: Muscarinic acetylcholine receptor M1 (Homo sapiens) (UniProt P11229); assay: Cholinergic receptor muscarinic 1 (CHRM1) small molecule antagonists, cell-based qHTS assay (AID 1963588); note: nearly all actives have a fitted effect of over 40% in size
# Method in brief: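 CHRM1-CHO calcium-flux assay, antagonist mode. Cells were seeded 18 h, dye-loaded 1 h at 37 C and given compound for 5 min at RT, then acetylcholine was added at 50nM. FDSS fluorescence was read 3 min; 15 concentrations, three runs.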
# [13] = target: Muscarinic acetylcholine receptor M1 (Homo sapiens) (UniProt P11229); assay: Cholinergic receptor muscarinic 1 (CHRM1) small molecule agonists, cell-based qHTS assay (AID 1963589); note: nearly all actives have a fitted effect of over 35% in size
# Method in brief: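 Each compound was tested at 15 concentrations across three independent runs on dye-loaded CHO cells stably expressing human CHRM1, reading intracellular calcium fluorescence kinetically at 1 sec intervals.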
# [14] = cAMP Responsive Elements (CRE) small molecule agonists, cell-based qHTS assay (AID 1963590)
# Method in brief: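 Cell line: CRE-bla HEK 293T; medium DMEM/10% dialyzed FBS/0.1 mM NEAA/1 mM pyruvate/25 mM HEPES; 3 h compound exposure; beta-lactamase FRET readout after 2 h substrate loading at RT.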
# [15] = cAMP Responsive Elements (CRE) small molecule antagonists, cell-based qHTS assay (AID 1963591; active = well fitted inhibition curve with a large enough effect in the signal ratio in the repeat runs, not every such curve was filed as active; the % refers to the signal ratio)
# Method in brief: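 Inhibition of NKH477-driven (0.25 uM final) CRE-beta-lactamase signal in HEK293T cells, 3 h compound exposure at 37 °C, detected by FRET substrate fluorescence.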
# [16] = target: Beta-2 adrenergic receptor (Homo sapiens) (UniProt P07550); assay: Adrenergic beta2 receptor (ADRB2) small molecule antagonists, cell-based qHTS assay (AID 1963592); note: series mostly up to about 92 µM; nearly all actives have a fitted effect of over 50% in size
# Method in brief: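 Cells (CHO, stable ADRB2 overexpression) incubated 18-20hr at 37C; compounds added from DMSO; agonist mix (1nM isoproterenol, 100uM IBMX, 25uM Ro-20-1724) added; 0.5hr RT; d2-cAMP and anti-cAMP-cryptate added; 1hr RT; 665/615 nm read.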
# [17] = target: D(2) dopamine receptor (Homo sapiens) (UniProt P14416); assay: Dopamine D2 receptor (DRD2) small molecule agonists, cell-based qHTS assay (AID 1963594); note: nearly all actives have a fitted effect of over 35% in size
# Method in brief: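 cAMP accumulation in DRD2-HEK293 cells measured by HTRF after 1 h detection; compounds added 10 min before NKH477 (200nM […]) forskolin-analogue stimulation, 30 min at room temperature, with Ro20-1724 present at 0.1 mM final.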
# [18] = target: D(2) dopamine receptor (Homo sapiens) (UniProt P14416); assay: Dopamine D2 receptor (DRD2) small molecule antagonists, cell-based qHTS assay (AID 1963595; active = well fitted inhibition curve with a large enough effect in the signal ratio in the repeat runs, with a control signal flat; the % refers to the signal ratio)
# Method in brief: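 Antagonism was scored as restored cAMP in HEK293-DRD2 cells. These cells were stimulated with 200 nM NKH477 and 12 nM quinpirole for 30 min at room temperature, in the presence of 0.1 mM Ro20-1724.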
# [19] = p53 small molecule agonists, cell-based qHTS assay (AID 1963582; active = well fitted activation curve with a large enough effect in the signal ratio in the repeat runs, not every such curve was filed as active; the % refers to the signal ratio)
# Method in brief: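 Compounds are pin-transferred in DMSO onto p53RE-bla cells and incubated 16 h at 37 C. The B/G FRET beta-lactamase substrate is then applied for 2 h at RT and fluorescence recorded.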
# [20] = target: Beta-2 adrenergic receptor (Homo sapiens) (UniProt P07550); assay: Adrenergic beta2 receptor (ADRB2) small molecule agonists, cell-based qHTS assay (AID 1963593);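 note: CHO cells stably overexpressing human ADRB2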
# Method in brief: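 CHO cells stably over-expressing ADRB2 were plated overnight at 37C, then dosed with compounds plus a stimulation mix containing 100uM IBMX and 25uM Ro-20-1724 for 0.5hr at room temperature. cAMP was measured by HTRF competition, 1hr.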
# Sequence of Muscarinic acetylcholine receptor M1 (Homo sapiens) (P11229 whole entry, looked up): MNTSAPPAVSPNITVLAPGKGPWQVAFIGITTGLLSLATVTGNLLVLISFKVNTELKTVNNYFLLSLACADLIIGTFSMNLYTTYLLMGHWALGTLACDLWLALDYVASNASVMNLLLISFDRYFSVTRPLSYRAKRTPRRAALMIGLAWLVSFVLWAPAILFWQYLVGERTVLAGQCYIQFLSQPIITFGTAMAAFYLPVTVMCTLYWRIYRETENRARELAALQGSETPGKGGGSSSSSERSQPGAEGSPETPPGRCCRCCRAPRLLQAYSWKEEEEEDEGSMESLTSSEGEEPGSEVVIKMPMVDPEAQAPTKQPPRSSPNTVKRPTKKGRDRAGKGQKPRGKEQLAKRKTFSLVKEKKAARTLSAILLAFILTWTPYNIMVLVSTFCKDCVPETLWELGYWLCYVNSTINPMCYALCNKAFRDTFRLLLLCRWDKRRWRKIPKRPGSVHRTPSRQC
# Sequence of Beta-2 adrenergic receptor (Homo sapiens) (P07550 whole entry, looked up): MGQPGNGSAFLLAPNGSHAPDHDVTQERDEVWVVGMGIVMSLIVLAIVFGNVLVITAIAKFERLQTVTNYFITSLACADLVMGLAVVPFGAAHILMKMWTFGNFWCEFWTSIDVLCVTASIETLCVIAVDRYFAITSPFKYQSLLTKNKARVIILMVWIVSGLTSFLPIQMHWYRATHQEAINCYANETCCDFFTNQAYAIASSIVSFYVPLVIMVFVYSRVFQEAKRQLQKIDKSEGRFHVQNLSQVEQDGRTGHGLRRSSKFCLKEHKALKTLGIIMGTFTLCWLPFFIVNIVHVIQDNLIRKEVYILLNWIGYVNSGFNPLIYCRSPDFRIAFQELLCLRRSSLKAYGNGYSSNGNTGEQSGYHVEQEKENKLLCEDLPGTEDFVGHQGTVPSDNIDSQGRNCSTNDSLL
# Sequence of D(2) dopamine receptor (Homo sapiens) (P14416 whole entry, looked up): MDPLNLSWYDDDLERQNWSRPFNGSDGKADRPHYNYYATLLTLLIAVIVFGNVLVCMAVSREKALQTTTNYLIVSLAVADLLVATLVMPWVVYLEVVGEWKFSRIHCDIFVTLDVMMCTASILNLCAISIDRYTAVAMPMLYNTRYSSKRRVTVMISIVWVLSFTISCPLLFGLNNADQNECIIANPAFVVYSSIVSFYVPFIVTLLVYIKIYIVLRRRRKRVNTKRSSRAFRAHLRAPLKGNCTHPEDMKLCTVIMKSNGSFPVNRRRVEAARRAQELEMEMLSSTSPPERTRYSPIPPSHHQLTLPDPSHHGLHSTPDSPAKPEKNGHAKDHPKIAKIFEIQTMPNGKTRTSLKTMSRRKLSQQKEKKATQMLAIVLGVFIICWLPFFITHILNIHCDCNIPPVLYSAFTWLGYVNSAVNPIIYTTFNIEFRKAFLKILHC
# Sequence of KiSS-1 receptor (Homo sapiens) (Q969F8 whole entry, looked up): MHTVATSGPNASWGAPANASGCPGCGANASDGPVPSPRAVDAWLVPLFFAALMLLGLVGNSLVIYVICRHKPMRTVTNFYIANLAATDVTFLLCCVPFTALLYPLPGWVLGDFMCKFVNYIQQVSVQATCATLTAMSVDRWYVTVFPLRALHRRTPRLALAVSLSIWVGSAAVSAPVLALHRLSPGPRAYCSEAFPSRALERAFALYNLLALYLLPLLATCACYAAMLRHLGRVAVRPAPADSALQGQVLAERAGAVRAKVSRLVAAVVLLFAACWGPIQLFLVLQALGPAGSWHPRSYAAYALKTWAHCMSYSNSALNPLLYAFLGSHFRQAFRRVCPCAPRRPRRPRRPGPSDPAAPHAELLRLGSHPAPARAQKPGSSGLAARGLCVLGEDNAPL
# Sequence of Gonadotropin-releasing hormone receptor (Homo sapiens) (P30968 whole entry, looked up): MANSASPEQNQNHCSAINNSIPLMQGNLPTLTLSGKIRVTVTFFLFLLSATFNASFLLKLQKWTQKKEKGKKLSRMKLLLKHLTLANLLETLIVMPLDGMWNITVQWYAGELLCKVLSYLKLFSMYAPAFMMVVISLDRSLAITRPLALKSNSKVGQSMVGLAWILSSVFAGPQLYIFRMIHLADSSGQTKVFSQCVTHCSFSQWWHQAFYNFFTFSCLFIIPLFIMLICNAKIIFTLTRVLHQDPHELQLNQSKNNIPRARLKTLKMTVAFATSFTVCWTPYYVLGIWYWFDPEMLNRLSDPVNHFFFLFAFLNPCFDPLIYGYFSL
# Sequence of 5-hydroxytryptamine receptor 2A (Homo sapiens) (P28223 whole entry, looked up): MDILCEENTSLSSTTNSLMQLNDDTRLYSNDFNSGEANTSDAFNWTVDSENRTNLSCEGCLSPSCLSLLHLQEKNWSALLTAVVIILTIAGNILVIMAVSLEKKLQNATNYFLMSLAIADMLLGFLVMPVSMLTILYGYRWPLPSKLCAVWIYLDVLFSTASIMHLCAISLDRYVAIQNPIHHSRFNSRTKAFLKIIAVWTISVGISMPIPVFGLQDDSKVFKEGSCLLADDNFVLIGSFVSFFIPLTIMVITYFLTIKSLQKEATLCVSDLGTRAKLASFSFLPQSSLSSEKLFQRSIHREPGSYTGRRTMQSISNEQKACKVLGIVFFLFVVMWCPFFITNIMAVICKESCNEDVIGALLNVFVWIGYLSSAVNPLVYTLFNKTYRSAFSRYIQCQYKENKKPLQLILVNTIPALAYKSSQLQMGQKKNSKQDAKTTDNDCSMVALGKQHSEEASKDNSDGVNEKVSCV
smiles,measurement,setting,value
CCCCN,Potency,[1],inactive
same,Potency,[2],36.3 µM (active)
same,Potency,[3],inactive
same,Potency,[4],inactive
same,Potency,[5],inactive
same,Potency,[6],inactive
same,Potency,[7],inactive
same,Potency,[8],inactive
same,Potency,[9],inactive
same,Potency,[10],inactive
same,Potency,[11],inactive
same,Potency,[12],inactive
same,Potency,[13],inactive
same,Potency,[14],inactive
same,Potency,[15],inactive
same,Potency,[16],inactive
same,Potency,[17],inactive
same,Potency,[18],inactive
C=C(C)C1CCC(C)(O)CC1 (stereo unspecified),Potency,[1],inactive
same,Potency,[2],inactive
same,Potency,[3],inactive
same,Potency,[4],inactive
same,Potency,[5],inactive
same,Potency,[6],inactive
same,Potency,[7],inactive
same,Potency,[8],inactive
same,Potency,[9],inactive
same,Potency,[19],inactive
same,Potency,[10],inactive
same,Potency,[11],inactive
same,Potency,[12],inactive
same,Potency,[13],inactive
same,Potency,[14],inactive
same,Potency,[15],inactive
same,Potency,[20],inactive
same,Potency,[17],inactive
O=C(O)Cn1cnnn1,Potency,[1],inactive
same,Potency,[2],inactive
same,Potency,[3],inactive
same,Potency,[4],inactive
same,Potency,[5],inactive
same,Potency,[6],inactive
same,Potency,[7],inactive
same,Potency,[8],inactive
same,Potency,[9],inactive
same,Potency,[10],inactive
same,Potency,[11],inactive
same,Potency,[12],inactive
same,Potency,[13],inactive
same,Potency,[14],inactive
same,Potency,[15],inactive
same,Potency,[16],inactive
same,Potency,[20],inactive
same,Potency,[17],inactive
same,Potency,[18],inactive
CN(C)C(=O)Oc1cccc([N+](C)(C)C)c1,Potency,[1],inactive
same,Potency,[2],inactive
same,Potency,[3],inactive
same,Potency,[4],inactive
same,Potency,[5],inactive
same,Potency,[6],inactive
same,Potency,[7],inactive
same,Potency,[8],inactive
same,Potency,[9],inactive
same,Potency,[19],inactive
same,Potency,[15],inactive
same,Potency,[16],inactive
same,Potency,[17],inactive
C[C@@H]1C[C@H]2[C@@H]3CCC4=CC(=O)C=C[C@]4(C)[C@@]3(F)[C@@H](O)C[C@]2(C)[C@@]1(O)C(=O)COC(=O)c1ccncc1,Potency,[1],inactive
same,Potency,[2],inactive
same,Potency,[3],inactive
same,Potency,[4],inactive
same,Potency,[5],inactive
same,Potency,[6],inactive
same,Potency,[7],inactive
same,Potency,[8],inactive
same,Potency,[9],inactive
same,Potency,[19],inactive
same,Potency,[12],inactive
same,Potency,[13],inactive
same,Potency,[14],inactive
same,Potency,[15],inactive
same,Potency,[16],inactive
same,Potency,[18],inactive
C[N+](C)(C)CCOC(N)=O,Potency,[1],inactive
same,Potency,[2],inactive
same,Potency,[3],2.39 µM (active)
same,Potency,[4],inactive
same,Potency,[5],inactive
same,Potency,[6],inactive
same,Potency,[7],inactive
same,Potency,[8],inactive
same,Potency,[9],inactive
same,Potency,[19],inactive
same,Potency,[14],inactive
same,Potency,[15],inactive
same,Potency,[16],inactive
same,Potency,[20],inactive
same,Potency,[17],inactive
same,Potency,[18],inactive
COC(=O)CSc1cc(N=c2sc(=O)n3n2CCCC3)c(F)cc1Cl,Potency,[1],inactive
same,Potency,[2],inactive
same,Potency,[3],inactive
same,Potency,[4],inactive
same,Potency,[5],inactive
same,Potency,[6],inactive
same,Potency,[7],inactive
same,Potency,[8],inactive
same,Potency,[9],inactive
same,Potency,[10],inactive
same,Potency,[11],inactive
same,Potency,[12],inactive
same,Potency,[13],inactive
Cn1ccc2cc3c(cc21)CCN3C(=O)Nc1cccnc1,"activity change, negative = cytotoxicity",[1],3.31% [at 19 µM]
same,"activity, positive = activation",[2],26.3% [at 19 µM]
same,activity change,[3],"-0.165% [at 11.8 µM, stronger effect = higher value]"
same,activation,[4],-2.7% [at 15.8 µM]
same,activation,[5],0.454% [at 11.8 µM]
same,activation,[6],-2.12% [at 13.6 µM]
same,"activity change, negative = cytotoxicity",[7],-7.75% [at 13.5 µM]
same,"activity change, negative = cytotoxicity",[8],-3.54% [at 13.5 µM]
same,"activity change, negative = cytotoxicity",[9],-10.9% [at 13.5 µM]
same,activation,[19],-0.168% [at 13.5 µM]
same,activation,[11],-6.77% [at 15.9 µM]
same,"activity, negative = inhibition",[12],8.54% [at 12.6 µM]
same,activation,[13],-0.375% [at 15.8 µM]
same,activation,[14],13.1% [at 19 µM]
same,"activity change, negative = inhibition",[16],0.687% [at 19 µM]
same,activation,[20],-9.02% [at 19 µM]
same,activation,[17],16.6% [at 19 µM]
same,"activity change, negative = inhibition",[18],-0.697% [at 18.9 µM]
